As usually defined, the AC50 is the midpoint of the concentration-response curve, whichever way the signal moves.

SMILES strings stand for the structures. Where a structure was tested more than once in an assay, its records may differ in their call. The source made the active and inactive calls. The calls were made as follows: active = hit-call score of the fitted dose curve at least 0.9, where 1 is the maximum; inactive = score below 0.9.

The nature of this experiment: ATG_TGFb_CIS: Attagene CIS-FACTORIAL HepG2 Assay for human Transforming Growth Factor (TGF) (AID 2282967). The note with it: HepG2 Attagene CIS TGFb reporter, mRNA transcription; actives raise or lower the signal. On the procedure:
ATG_CIS is a cell-based, multiplexed-readout assay that uses HepG2, a human liver cell line, with measurements taken at 24 hours after chemical dosing in a 24-well plate.ATG_TGFb_CIS is one of 52 assay component(s) measured or calculated from the ATG_CIS assay. It is designed to make measurements of mRNA induction, a form of inducible reporter, as detected with fluorescence intensity signals by Reverse transcription polymerase chain reaction (RT-PCR) and Capillary electrophoresis technology.Data from the assay component ATG_TGFb_CIS was analyzed into 1 assay endpoint. This assay endpoint, ATG_TGFb_CIS, was analyzed with bidirectional fitting relative to DMSO as the negative control and baseline of activity. Using a type of inducible reporter, measures of mRNA for gain or loss-of-signal activity can be used to understand the reporter gene at the transcription factor-level as they relate to the gene TGFB1. Furthermore, this assay endpoint can be referred to as a primary readout, because this assay has produced multiple assay endpoints where this one serves a reporter gene function. To generalize the intended target to other relatable targets, this assay endpoint is annotated to the growth factor intended target family, where the subfamily is transforming growth factor beta.
Human liver HepG2 cells are transiently transfected with multiple reporter transcription units (MRTUs) in 6-well plates using FuGene 6 reagent (Roche; 3 ml FuGene/1 mg DNA). The MRTU constructs are regulated by a cis-regulating element (promoter). […] A major difference between the CIS and TRANS system is that in CIS activities of endogenous TFs are measured, whereas the TRANS assay evaluates changes in activities of exogenous, chimeric NR-Gal4 proteins. […] At the end of 24 hour incubation, total RNA was isolated using TriZol reagent (Invitrogen). The isolated RNA is then reverse-transcribed using oligo(dT) primer and Mo-MLV reverse transcriptase (Invitrogen) with DNAse I (Ambion) treatment for 30 min. The one-tenth of the produced cDNA was amplified by PCR using Taq DNA polymerase (Invitrogen) and two reporter sequence-specific primers. The PCR products were fluorescently labeled by primer extension with 6-arboxyfluorescein (6-FAM) 5'-labeled reporter sequence-specific primer (2 min at 95 C, 20 s at 68 C and 10 min at 72 C) and these products were digested with 5U of HpaI (New England Biolabs) for 2h at 37 C. The fragments were purified using Qiaquick PCR columns (Qiagen), analyzed on an ABI 3130xL genetic analyzer (Applied Biosystems) with peak positions identified by using a set of X-rhodamine (ROX)-labeled MapMarker1000 molecular weight standards (BioVentures). The raw capillary electrophoresis data was processed using Attagraph software (Attagene).
`CCOC(=O)CCCCCCCCC(=O)OCC`: the outcome was inactive.

For the molecule `C=C/C(C)=C/C/C=C(\C)CCC=C(C)C`, the molecule was classed as inactive.

Consider `O=C(O)c1ccccc1O`, for which the call was inactive.

Consider `C=C(C)C(=O)OCCOCCOC(=O)C(=C)C`, for which the outcome was inactive.

Regarding `CC(=O)N(C)C`, the call was inactive.

As for `C1CCCNCC1`, the call was inactive.

`O=C(c1ccc(OCCN2CCCCC2)cc1)c1c(-c2ccc(O)cc2)sc2cc(O)ccc12`: the AC50 is 14.7 µM (active) and the molecule was classed as inactive.

Take `c1ccc2scnc2c1`: the result was inactive.

Take `C=CCCCCCCCCC(=O)OCC`: the AC50 was 0.332 µM (active).

Turning to `CC(=O)Nc1cc(S(=O)(=O)O)cc2cc(S(=O)(=O)O)c(N=Nc3ccccc3)c(O)c12`, the call was inactive.

On to `O=C(O)c1cccc(Cl)n1`, for which the molecule was classed as inactive.

`C=C(C)C(=O)OCCC[Si](OC)(OC)OC`: the molecule was classed as inactive.

Regarding `CC(O)CNCC(C)O` (stereo not given), the result was inactive.

For `C1=COCCC1`, the call was inactive.

With `N#CCCNCCC#N`, the call was inactive.

In the case of `C#C[C@]1(O)CC[C@H]2[C@@H]3CCc4cc(O)ccc4[C@H]3CC[C@@]21C`, the outcome was inactive and the AC50 is 100 µM (active).

For `CCOc1ccc(NC(C)=O)cc1`, the result was inactive.

`CNC(=C[N+](=O)[O-])NCCSCc1ccc(CN(C)C)o1`: the call was inactive.

On to `Cc1cc(O)c(C)c(C)c1O`, for which the molecule was classed as inactive.

Turning to `CN(C)c1ccc(C=O)cc1`, the outcome was inactive.

Regarding `CC/C=C\C#N`, the molecule was called inactive.

As for `c1ccc(Cc2ccccc2)cc1`, the call was inactive.

With `CCCCOCCOCCO`, the molecule was classed as inactive.

As for `CCC(C)COC(=O)CC(C)C` (stereo not given), the result was inactive.

`COc1ccccc1NC(=O)CC(C)=O`: the result was inactive.

Consider `CCCCCCCOC(C)=O`, for which the outcome was inactive.

As for `CC(C)CCOC(=O)CC(C)C`, the result was inactive.

In the case of `CCCC[N+](C)(CCCC)CCCC`, the outcome was inactive.

As for `CCCCCC1CCC(=O)O1` (stereo not given), the molecule was called inactive.

`CCCCCCCC1CCCC1=O` (stereo not given): the molecule was classed as inactive.

`CC(=O)c1ccc(C)cc1`: the call was inactive.

On to `[Cu+]`, for which the result was inactive.

Turning to `CC(=O)Oc1c(C)c(C)c2c(c1C)CC[C@@](C)(CCC[C@H](C)CCC[C@H](C)CCCC(C)C)O2`, the molecule was classed as inactive.

For `Cc1cccc(O)c1`, the molecule was called inactive.

Consider `O=Cc1ccccc1O`, for which the result was inactive.

Consider `Cc1ccccc1S`, for which the molecule was called inactive.

Regarding `S=c1[nH][nH]c(=S)s1`, the call was inactive.

On to `C=CC(O)CCCCC` (stereo not given), for which the molecule was called inactive.

For the origin of these results see PubChem BioAssay (EPA / NIEHS).
